Each structure is given as a SMILES string. About 25,000 (6.9%) of roughly 360,000 compounds were called active. Inconclusive results (about 9%) are left out. This is one part of a sample in which actives are shown more often than they occur. A number with no mark means an inactive call. Calls come from the whole dose curve; as a rule, active = well fitted inhibition curve with a large enough effect; inconclusive = small, poorly fitted or top-dose-only effect; inactive = flat fitted curve, though single readings scatter.
Potency is the fitted concentration of half-maximal effect.

Luciferin 4-monooxygenase (Photinus pyralis), sequence (P08659 whole entry, looked up): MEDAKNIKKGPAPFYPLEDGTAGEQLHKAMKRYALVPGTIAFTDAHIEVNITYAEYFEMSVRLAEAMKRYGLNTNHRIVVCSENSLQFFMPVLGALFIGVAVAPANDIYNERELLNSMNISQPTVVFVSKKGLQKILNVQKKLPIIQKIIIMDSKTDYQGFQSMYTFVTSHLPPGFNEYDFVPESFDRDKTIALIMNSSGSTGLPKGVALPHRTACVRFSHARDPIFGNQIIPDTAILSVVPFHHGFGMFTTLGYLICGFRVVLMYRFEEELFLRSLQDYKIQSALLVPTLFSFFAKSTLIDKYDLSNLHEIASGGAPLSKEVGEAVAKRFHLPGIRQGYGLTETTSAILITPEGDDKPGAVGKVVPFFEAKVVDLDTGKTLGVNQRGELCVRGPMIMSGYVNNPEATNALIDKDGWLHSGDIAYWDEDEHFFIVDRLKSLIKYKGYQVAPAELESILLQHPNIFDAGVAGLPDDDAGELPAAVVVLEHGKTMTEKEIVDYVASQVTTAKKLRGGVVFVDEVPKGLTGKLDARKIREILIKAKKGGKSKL

The target in the test is Luciferin 4-monooxygenase (Photinus pyralis) (UniProt P08659). In words: qHTS profiling assay for firefly luciferase inhibitor/activator using purifed enzyme and Km concentrations of substrates (counterscreen for miR-21 project).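 For activity change, negative = inhibition: plate controls were vehicle for no effect and reference inhibitor for full effect.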 Note: nearly all actives have a fitted effect of over 55% in size. Conditions: purified FLuc, luminescence inhibition; series mostly up to 57.5 µM; activity change, negative = inhibition: at the top concentration. An outline of the steps:
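Purified P. pyralis luciferase (10nM final) with 10uM D-luciferin and 10uM ATP (Km levels) in 50mM Tris acetate pH 7.5, 10mM Mg acetate, 0.01% Tween-20, 0.05% BSA; qHTS 6-point titration, ~60 µM downward; luminescence read.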
(Quantitative high-throughput screening tests each substance at several concentrations.)
With `CSc1ccc(Cl)c(C(=O)OCC(=O)N2CCNC2=O)c1`, the “activity change, negative = inhibition” value is -4.07%.

Turning to `O=C(NCCN1CCCC(O)C1)c1cc(COc2c(F)cccc2F)on1` (stereo unspecified), the “activity change, negative = inhibition” value is -0.38%.

For `CC(NC(=O)c1ccco1)C(=O)Nc1nc(-c2ccccn2)cs1` (stereo unspecified), the “activity change, negative = inhibition” value was 1.86%.

Regarding `CCOc1ccc(S(=O)(=O)Nc2ccc(C(=O)NCCCN3CCCC3=O)cc2)cc1`, the “activity change, negative = inhibition” value is 0.869%.

As to `O=C(CCCCCNC(=O)c1ccccc1)N/N=C/c1ccccc1`, the “activity change, negative = inhibition” value was 0.301%.

As for `Brc1cccc(-c2nnc3n2CCC3)c1`, the “activity change, negative = inhibition” value is 1.44%.

Turning to `CC(=O)c1ccc(NC(=O)c2nc(-c3ccc(C)cc3)n3c2CCCCC3)cc1`, the “activity change, negative = inhibition” value was -5.49%.

As for `Cc1cc(=O)[nH]c(Nc2cccc(Br)c2)n1`, the “activity change, negative = inhibition” value is -3.47%.

Regarding `COc1ccc(NC(=O)N2CCCn3nc(C)cc32)cc1OC`, the “activity change, negative = inhibition” value is -4.67%.

Regarding `CCc1ccc(CNC(=O)CCc2nc(-c3cccs3)no2)cc1`, the “activity change, negative = inhibition” value is 1.93%.

For `COc1cc(C(=O)Nc2ccc(-n3c(C)nc4ccccc4c3=O)cc2)cc(OC)c1OC`, the “activity change, negative = inhibition” value was -0.586%.

Consider `COc1ccc(CC(=O)Nc2ccc(-c3nc4ccccc4s3)c(C)c2)cc1`, for which the “activity change, negative = inhibition” value was -10.8%.

For `S=C(NCc1ccco1)Nc1ccc2c(c1)OCCO2`, the Potency was 15.1 µM (active).

Take `Cc1ccc(SCC(=O)c2cc(C)c(OC(=S)N(C)C)c(C)c2)cc1`: the Potency was 8.49 µM (active).

Regarding `O=C(COC(=O)CNC(=O)C1CCCCC1)Nc1cccc(F)c1`, the “activity change, negative = inhibition” value is 3.66%.

For `O=C(Nc1ccc(N2CCN(C(=O)C3CC3)CC2)cc1)c1cccs1`, the “activity change, negative = inhibition” value is -13.9%.

Consider `Cc1ccc(/C=N/NC(=O)C2=NNC(c3ccccc3)(c3ccccc3)C2)c(O)c1`, for which the “activity change, negative = inhibition” value was -13.1%.

For the molecule `COc1cc(OC)cc(C(=O)NNC(=O)CCOc2ccccc2OC)c1`, the “activity change, negative = inhibition” value is 4.07%.

As for `C[C@@H](NC(=O)c1nc[nH]c1C(=O)N1CCN(C(=O)OC(C)(C)C)CC1)c1ccccc1`, the “activity change, negative = inhibition” value is 6.17%.

Regarding `CCc1ccc(CN(C)C(=O)CCc2nnc(-c3ccc(-c4ccccc4)cc3)o2)nc1`, the Potency was 13.5 µM (active).

With `COC(=O)C1=C(C)NC(=O)/C1=C/c1ccc(CNS(=O)(=O)c2ccc(C)cc2)o1`, the “activity change, negative = inhibition” value is 2.37%.

As to `COc1cccc(-c2nnc3n(CCc4ccccc4)c(=O)c4ccccc4n23)c1O`, the “activity change, negative = inhibition” value was -4.13%.

For the molecule `COc1ccc(S(=O)(=O)NC(C)C(=O)N2CCCCCC2)cc1` (stereo unspecified), the “activity change, negative = inhibition” value is 1.17%.

On to `O=C(Cn1ncc2c3ccccc3n(Cc3ccccc3)c2c1=O)NC1CCCCCC1`, for which the “activity change, negative = inhibition” value is -4.42%.

For the molecule `Cc1c(CCC(=O)O)c(=O)oc2c(C)c(OCc3ccccc3Cl)ccc12`, the “activity change, negative = inhibition” value is -3.32%.

Take `Cc1ccc(NC(=O)CSCC(=O)Nc2sccc2C#N)cc1`: the “activity change, negative = inhibition” value is 9.39%.

With `Cc1c(C(=O)OC(C)C)sc(NC(=O)c2cccnc2)c1C#N`, the Potency is 6.75 µM (active).

For `CNS(=O)(=O)c1cccc(C(=O)OCC(=O)N2c3ccccc3NC(=O)C2(C)C)c1`, the “activity change, negative = inhibition” value is 8.6%.

As to `Cc1cc(C(=O)Cn2cnc3cc([N+](=O)[O-])ccc3c2=O)c(C)n1CC1CCCO1` (stereo unspecified), the “activity change, negative = inhibition” value was -17.8%.

In the case of `CCCSc1ncc(Cl)c(C(=O)Nc2sc3c(c2C(=O)NCCOC)CCCC3)n1`, the “activity change, negative = inhibition” value is -5.29%.

As for `Cc1ccc2cc(C#N)c(SCC(=O)NCC3CCCO3)nc2c1C` (stereo unspecified), the “activity change, negative = inhibition” value was 1.51%.

In the case of `COc1ccc(/C=C/C(=O)c2ccc(OC)cc2O)cc1`, the Potency was 7.57 µM (active).

As for `O=C(CNC(=O)c1ccc(F)cc1)c1ccccc1`, the Potency was 19 µM (active).

For `CCOc1ccc(-c2nc(C)sc2CC(=O)O)cc1`, the “activity change, negative = inhibition” value is -4.12%.

Regarding `CN1CCN(S(=O)(=O)c2ccc(NC(=O)C3CCCO3)cc2)CC1` (stereo unspecified), the “activity change, negative = inhibition” value was 4.41%.

On to `Cc1ccc(-c2nc(-c3ccncc3)no2)c(C)c1`, for which the Potency was 2.13 µM (active).

On to `CN1C(=O)/C(=C\c2ccc(-c3ccccc3)o2)SC1=S`, for which the Potency is 2.39 µM (active).

Turning to `S=C(NNC(=S)NC1CC2C=CC1C2)NC1CC2C=CC1C2` (stereo unspecified), the “activity change, negative = inhibition” value is 0.443%.

On to `C=CCC(NCc1ccco1)c1ccc(OC)cc1` (stereo unspecified), for which the “activity change, negative = inhibition” value is -1.1%.

Consider `CCOc1ccc(NC(=O)CN(C)C(=O)Cn2c(=O)cnc3ccccc32)cc1OCC`, for which the “activity change, negative = inhibition” value was 3.02%.

For the molecule `CC(=O)c1ccc(N2CCN(c3nc4c(S(=O)(=O)c5ccccc5)nnn4c4ccc(Cl)cc34)CC2)cc1`, the “activity change, negative = inhibition” value was 1.59%.

Turning to `CC(C)N(C(=O)CSc1nnc(NC2CC2)s1)c1ccccc1`, the “activity change, negative = inhibition” value is 1.23%.

With `FC(F)Oc1ccc(NC(=S)NCc2ccco2)cc1Cl`, the “activity change, negative = inhibition” value was -12.8%.

For the molecule `O=C(CSc1nccn1-c1ccc(F)cc1)Nc1cccc2ccccc12`, the “activity change, negative = inhibition” value is -15.4%.

In the case of `CCOC(=O)Cc1csc(NC(=O)CSc2nc(C)cc(=O)[nH]2)n1`, the “activity change, negative = inhibition” value was -11%.

Take `CCCCN1C(=O)c2[nH]nc(-c3ccccc3O)c2C1c1cccc(OCc2ccccc2)c1` (stereo unspecified): the “activity change, negative = inhibition” value was 1.47%.

Regarding `CCNC(=O)CCc1nc(-c2ccc(C(C)(C)C)cc2)no1`, the Potency was 4.78 µM (active).

With `CCOc1ccc(-c2nonc2NC(=O)c2oc3ccc(C)cc3c2C)cc1OCC`, the “activity change, negative = inhibition” value is -10.5%.

`Cc1cccc(NC(=O)Cn2c(C(F)(F)F)nc3ccccc32)c1C`: the “activity change, negative = inhibition” value was 3.57%.

Take `COc1ccccc1C(CNC(=O)c1ccc(C)c(S(=O)(=O)N2CCCCC2)c1)N(C)C` (stereo unspecified): the “activity change, negative = inhibition” value was -2.16%.

Consider `Cc1ccnc(N2CCCC(C(=O)Nc3cc(F)ccc3C)C2)n1` (stereo unspecified), for which the “activity change, negative = inhibition” value was 5.94%.
